{"source": "PubChem BioAssay (NCATS)", "key": {"[1]": {"assay": "qHTS Assay for Identification of Small Molecule Antagonists for Thrombopoietin (TPO) Signaling Pathway (AID 918); note: potency is the fitted concentration of half-maximal effect; nearly all actives have a fitted effect of over 60% in size", "conditions": "TPO-dependent cell signaling reporter, antagonist mode", "procedure,_shortened": "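Murine Ba/F3 cells stably expressing human TPO receptor and a Glycoprotein IIb promoter–luciferase reporter were IL-3-starved overnight, treated with compounds plus TPO (26 pM final, its EC50) for 24 hrs at 37 C, then read by luminescence.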"}, "[2]": {"target": "Pyruvate kinase (Leishmania mexicana) (UniProt Q27686)", "sequence (Q27686 2-499 E452W)": "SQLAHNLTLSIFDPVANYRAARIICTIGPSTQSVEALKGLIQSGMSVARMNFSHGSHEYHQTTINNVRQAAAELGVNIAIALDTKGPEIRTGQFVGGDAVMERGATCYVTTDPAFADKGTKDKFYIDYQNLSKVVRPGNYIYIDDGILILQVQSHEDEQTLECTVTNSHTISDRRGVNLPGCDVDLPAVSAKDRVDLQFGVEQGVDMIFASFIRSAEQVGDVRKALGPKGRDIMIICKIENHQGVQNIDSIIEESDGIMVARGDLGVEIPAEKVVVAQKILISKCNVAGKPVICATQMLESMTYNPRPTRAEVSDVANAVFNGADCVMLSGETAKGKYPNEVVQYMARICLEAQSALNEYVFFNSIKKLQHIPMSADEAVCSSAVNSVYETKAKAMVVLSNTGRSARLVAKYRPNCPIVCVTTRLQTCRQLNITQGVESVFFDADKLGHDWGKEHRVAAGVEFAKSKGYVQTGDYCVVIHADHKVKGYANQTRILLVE", "assay": "qHTS Validation Assay for Activators of Leishmania Mexicana Pyruvate Kinase (AID 959)", "conditions": "purified L. mexicana pyruvate kinase, enzyme activity; series mostly up to 57.5 µM", "procedure,_shortened": "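LmPYK E451W 0.2 nM; 0.5 mM PEP, 0.1 mM ADP, 7 mM MgCl2, 50 mM KCl, imidazole pH 7.2, 0.01% Tween 20, 0.05% BSA; 1 h RT; PKLight luminescence; DMSO-normalized.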"}, "[3]": {"assay": "qHTS assay for small molecule agonists of the antioxidant response element (ARE) signaling pathway measured by Nrf2-dependant transcriptional activity (AID 720636; active = well fitted curve in the direction sought with a large enough effect in the repeat runs; an effect the other way counts as inactive or inconclusive)", "conditions": "ARE-luc HepG2, Nrf2 luciferase reporter, 16 h; series mostly up to 92.4 µM", "procedure,_shortened": "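ARE-luc HepG2 cells carrying an Nrf2-responsive luciferase reporter were plated in medium with 1% dialyzed FBS, left 6 hr at 37 C to attach, then exposed to compound for 16 hr. Luciferase luminescence was read after ONE-Glo addition.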"}, "[4]": {"target": "Cytochrome P450 2C19 (Homo sapiens) (UniProt P33261)", "sequence (P33261 whole entry, looked up)": "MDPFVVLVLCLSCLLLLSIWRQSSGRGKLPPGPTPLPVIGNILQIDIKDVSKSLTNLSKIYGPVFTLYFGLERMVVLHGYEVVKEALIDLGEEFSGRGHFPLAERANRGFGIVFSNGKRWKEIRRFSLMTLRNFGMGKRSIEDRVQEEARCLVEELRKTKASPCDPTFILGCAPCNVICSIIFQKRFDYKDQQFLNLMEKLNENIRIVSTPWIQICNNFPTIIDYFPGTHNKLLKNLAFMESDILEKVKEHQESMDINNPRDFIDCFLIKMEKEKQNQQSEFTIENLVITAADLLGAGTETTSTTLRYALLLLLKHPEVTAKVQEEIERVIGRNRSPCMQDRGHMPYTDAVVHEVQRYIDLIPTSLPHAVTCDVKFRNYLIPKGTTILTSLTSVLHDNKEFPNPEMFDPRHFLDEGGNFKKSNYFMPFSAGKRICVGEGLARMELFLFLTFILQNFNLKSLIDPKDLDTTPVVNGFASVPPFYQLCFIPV", "assay": "qHTS Assay for Inhibitors and Substrates of Cytochrome P450 2C19 (AID 899); note: potency is the fitted concentration of half-maximal effect; nearly all actives have a fitted effect of over 60% in size", "conditions": "recombinant CYP2C19, luciferin-H EGE luminescence; series mostly up to 57.1 µM", "procedure,_shortened": "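Reactions contain 5nM enzyme, 10uM Luciferin-H EGE (KM) and 50mM KPO4; compound preincubates 10 min at 37C, NADPH regeneration starts turnover for 60 min. Luminescence after detection reagent gives activity.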"}, "[5]": {"assay": "Confirmation and Secondary Assay for Modulators of Hemoglobin Beta Chain Splicing at IVS2 654 locus (AID 910);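 note: per-well total GFP intensity by laser scanning cytometry after 2-day treatment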", "conditions": "HeLa EGFP-654 splicing reporter, GFP fluorescence, 48 h; series mostly up to 38.3 µM", "procedure,_shortened": "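Readout: per-well total peak green fluorescence (488 nm ex, 500–520 nm em) from objects 5–250 µm, reflecting correct splicing of an EGFP-654 reporter. Compounds were applied for 2 days at 37 °C to overnight-plated HeLa EGFP-654 cells; controls were DMSO and 500 nM IVS2-654 PNA.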"}, "[6]": {"assay": "Confirmation and Secondary Assay for Modulators of Hemoglobin Beta Chain Splicing at IVS2 705 locus (AID 930)", "conditions": "HeLa EGFP-705 splicing reporter, GFP fluorescence, 48 h; series mostly up to 38.3 µM", "procedure,_shortened": "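HeLa cells stably carrying EGFP interrupted by mutant beta-globin IVS2-705 intron (CMV-driven) were seeded at 500 cells/well, treated next day with compound for 2 days at 37C; corrected splicing restores EGFP, read as total peak GFP intensity per well.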"}}, "note": "Inconclusive results are not listed. Where a call stands in place of a potency, no number is given. Activity calls are given as the source filed them. Unless noted, calls come from the whole dose curve; as a rule, active = well fitted curve in the direction sought with a large enough effect; inconclusive = small, poorly fitted or top-dose-only effect, or another doubt; inactive = no such curve, though single readings can be large; an effect the other way counts as inactive or inconclusive.", "data": [{"smiles": "NCCCCNS(=O)(=O)c1cccc2c(Cl)cccc12", "values": [{"measurement": "Potency", "setting": "[1]", "value": "10 µM (active)"}]}, {"smiles": "CCSC(N)=Nc1ccc(C(F)(F)F)cc1", "values": [{"measurement": "outcome", "setting": "[2]", "value": "inactive"}]}, {"smiles": "N[C@H](Cc1ccc(O)c(O)c1)C(=O)O", "values": [{"measurement": "outcome", "setting": "[3]", "value": "inactive"}]}, {"smiles": "CCCC(=O)NCCc1c2n(c3ccc(OC)cc13)Cc1ccccc1-2", "values": [{"measurement": "Potency", "setting": "[4]", "value": "0.398 µM (active)"}]}, {"smiles": "NC[C@@H](O)c1ccc(O)c(O)c1", "values": [{"measurement": "outcome", "setting": "[5]", "value": "inactive"}, {"measurement": "outcome", "setting": "[6]", "value": "inactive"}]}]}
